Assay results from ChEMBL document CHEMBL4513216, “Probing the Open Global Health Chemical Diversity Library for Multistage-Active Starting Points for Next-Generation Antimalarials” (ACS Infect Dis, 2020).
The campaign covered roughly 69,000 compounds. About 8,600 (12%) showed an effect of 50% or more. The sample holds strong results, similar compounds and a random draw of the others, so the mix is not that of the screen.

Test system: Plasmodium berghei
Experiment: Screen against P. berghei liver stage (PbLuc), transformed with Luciferase, at 10uM
Assay type: functional, HepG2
Settings: tested at 10 uM

Structure (SMILES) | INHIBITION
Cn1ccc(-c2cc(C(=O)N3CCC(O)CC3)c3ccccn23)n1 | 42.1%
CN1C[C@@H]2CN(C(=O)NCc3ccccc3)CCC[C@]2(C(=O)O)C1 | 5.63%
Cc1csc(N2CCC(CCN3CCCC3=O)CC2)n1 | -40.5%
CNc1cncc(C2CCCN2C(=O)CCn2ccnc2C(C)C)n1 (stereo not drawn) | 21.685%
CC(C)CNC(=O)[C@H]1CCS(=O)(=O)[C@@H]2CN(Cc3cccnc3)C[C@H]12 | 12.5%
CN1CCN(c2cnn(Cc3ccc(S(C)(=O)=O)cc3)c(=O)c2)CC1 | 51.5%
CNC(=O)N1CCCCC1CCNS(C)(=O)=O (stereo not drawn) | -2.48%
COc1ccncc1NC(=O)c1[nH]nc(C(C)C)c1Br | 31.1%
c1ccc(-c2cc(CN3C[C@H]4CC[C@H]3C4)on2)cc1 | -0.27%
CCC(=O)Nc1c(C)nn(COc2cccc(F)c2)c1C | 26.7%
Cc1nc2cc(C3CCN(Cc4ccccc4F)C3)nn2c(O)c1C (stereo not drawn) | 61.7%
O=C(NC1CC1)[C@@H]1CCO[C@@H]2CCN(C3CCOCC3)C[C@@H]21 | 26.8%
O=C1COC2(CCN(CC3CC3)CC2)CN1c1ccccc1 | 36.8%
COc1ccc(CNCC2(COc3cccnc3)C[C@@H](O)[C@@H](O)C2)cc1 (stereo partly drawn) | 25.3%
Cc1noc(C2CCN(C(=O)c3cccs3)CC2)n1 | 21%
COc1ccc(NC(=O)C2OC(c3cccs3)=NN2C(C)=O)cc1 (stereo not drawn) | 28.3%
CCCc1noc(C(C)N(CC)Cc2ccco2)n1 (stereo not drawn) | -30.5%
Cc1nc(CN2CCC(NS(C)(=O)=O)CC2)co1 | 34%
CN1CCC(N(C)C[C@H]2CC[C@@H](Cc3ccc4c(cnn4C)c3)O2)CC1 | 14.9%
O=C(Cc1ccc2c(c1)OCCO2)NC1CC1 | -60.4%
CCS(=O)(=O)CCNC(=O)C1(c2cccc(Cl)c2)CC1 | 44.8%
COCCNC(=O)NC(=O)CNc1c(F)cccc1N1CCCC1 | -32.5%
CS(=O)(=O)Cc1nc(CN2CC=C(c3ccccc3)CC2)cs1 | 27.6%
CCCNC(c1ccc(F)cc1)c1cccnc1 (stereo not drawn) | 42.1%
COc1ccccc1CC1CCCN(CC(=O)NC2CC2)C1 (stereo not drawn) | -25.9%

Structure (SMILES) | INHIBITION
O=C1OCCC1N1CCN(c2ccccn2)CC1 (stereo not drawn) | 59.3%
COc1cccc(CN2CCC3(CC2)CCN(C(=O)[C@@H]2CCCO2)C3)c1 | -47.9%
Cc1ccnc(OC[C@@]23CCO[C@@H]2CCN(c2ncc(F)cn2)C3)n1 | 16.9%
CC(CO)NC(=O)Nc1ccc(S(C)(=O)=O)nc1 (stereo not drawn) | -38.695%
CCc1cc(-c2cc[nH]n2)nc(N2CCOCC2)n1 | 17.5%
COc1cc(C(C)NCc2scnc2C)ccc1SC(F)F (stereo not drawn) | 75.6%
CC(C)OCCC(=O)NCCC(=O)N1CCN(c2ccccn2)CC1 | 14.2%
CCN(C)C(=O)NCC1(CN2CCOCC2)CCCCC1 | 5.76%
O=C(CC1CC1)N1C[C@@H]2CCN(c3cccnc3)C[C@@H]2C1 | 19.8%
O=C(NCCN1CCOC1=O)c1cc(-c2ccccc2)on1 | 30.2%
CCOC(=O)c1cnn(C2CCN(C(=O)CC3C=CCC3)CC2)c1N (stereo not drawn) | 29.8%
COCCN1CCC(CNC(=O)c2c[nH]c(=O)c(Cl)c2)CC1 | -16%
O=S(=O)(N1CCCC1)N1CC(c2ccnc(Nc3ccccn3)n2)C1 | 26.7%
CCCc1cc(C(=O)NC(C)c2ccccc2)n(C)n1 (stereo not drawn) | 8.7%
O=C(NC1CC1)[C@@H]1CCO[C@@H]2CCN(C3CCOCC3)C[C@H]21 | -48.2%
Cc1ccc(CN2CCc3onc(COc4cccnc4)c3C2)s1 | 27.6%
Cc1nc(CN2CCc3ncnc(-c4ccncc4)c3CC2)cs1 | 27.6%
CC(C)Nc1nc(O)cc(C2CC(=O)N(Cc3ccccn3)C2)n1 (stereo not drawn) | -23.8%
CCc1nc(C2CCCN2Cc2nccn2Cc2ccccc2)no1 (stereo not drawn) | 32%
Cc1cc(CN(C)CCN(C)c2ccccc2)no1 | 82.4%
CCOC(=O)C(C)Nc1ccc(CCN2CCOCC2)cc1 (stereo not drawn) | -30.1%
Cc1ccnc(CC(C)N(C)c2cc(C3CCNCC3)nc(C)n2)c1 (stereo not drawn) | 36.9%
O=C(Cc1ccc2c(c1)CCCC2)NCCc1ccccn1 | 70.7%
CS(=O)(=O)NCc1cnc2n1CCN(Cc1cccnc1)CC2 | 15.4%
O=C(Nc1cccnc1)c1nn(C2CCS(=O)(=O)C2)c2c1CCCC2 (stereo not drawn) | 36.6%

Structure (SMILES) | INHIBITION
CCCc1ccc(S(=O)(=O)NC(=O)CCC2CCCO2)cc1 (stereo not drawn) | 4.71%
Cc1cccc(Nc2cc(C3CCCN(CC(N)=O)C3)ccn2)n1 (stereo not drawn) | 81.55%
Cc1ccc(-c2ncc(C(=O)N3CCCC(CCN)C3)c(O)n2)cc1 (stereo not drawn) | 53.8%
NC(=O)c1ccc2c(c1)nc1n2CCN(Cc2cccnc2)C1 | 54%
COC(=O)c1cccc(CNC(=O)c2cc(C(C)C)n(C)n2)c1 | -55.1%
COc1ccccc1OC1CN(C(=O)c2ccccc2C(C)=O)C1 | 65.7%
CN(C)c1ncnc2c1CCN(CC1CCOC1)CC2 (stereo not drawn) | 19.9%
COc1cc(C2SCC(=O)Nc3n[nH]cc32)cc(OC)c1O (stereo not drawn) | 60.7%
CC(=O)N(C)Cc1ncn2c1CN(C(=O)CC1CC1)CCC2 | -31.2%
COc1ccc(-n2cnnc2CC2CCNCC2)cc1 | 65.7%
O=C1CC(NS(=O)(=O)c2ccc(Br)cc2)CN1 (stereo not drawn) | 53.7%
CCOCC(=O)N1CCC(c2nccn2C)CC1 | 11.8%
CC(C)N1CCC(CC(=O)NC(C(=O)O)c2ccc(F)cc2)CC1 (stereo not drawn) | 33.9%
O=C(CCCn1cccn1)N1CCCC(n2cncn2)C1 (stereo not drawn) | 12.9%
Cc1cnc(N2CC[C@@H]3OC(COCC(=O)N(C)C)CC[C@@H]32)nc1 (stereo partly drawn) | 14.1%
Cc1ccc(-c2ccsc2C(=O)NC2CCS(=O)(=O)C2)cc1 (stereo not drawn) | -63.5%
COc1ccc(C(C)NCc2ccsc2)cc1Cn1cccn1 (stereo not drawn) | 10.6%
CCCc1cc(N2CCC(Cc3cccc(C(N)=O)c3)C2)nc(C)n1 (stereo not drawn) | 5.67%
COc1cccc(Cn2ncnc2CCSC)c1 | -32.9%
O=C(CCc1ccc2c(c1)CCO2)Nc1nnn[nH]1 | 28.6%
Cc1csc2ncc(-c3ccnc(N4CCCC4)n3)c(=O)n12 | -71.6%
CC(=O)N1CCC(Cc2cnc(-c3c(C)n[nH]c3C)cn2)C1 (stereo not drawn) | 36.4%
COCCn1cc2c(n1)C(CNCc1nccs1)OCC2 (stereo not drawn) | 26.3%
